Among all 310,000 compounds or so, about 14,000 (4.5%) showed an effect of 50% or more. The effect is printed as a negative number. The full list was thinned out, with strong results kept by preference.
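Further: peak tail current of the secondary pulse compared with the same well before compound.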

Chain of human ether-à-go-go-related gene (hERG) potassium channel (Q12809 whole entry, looked up): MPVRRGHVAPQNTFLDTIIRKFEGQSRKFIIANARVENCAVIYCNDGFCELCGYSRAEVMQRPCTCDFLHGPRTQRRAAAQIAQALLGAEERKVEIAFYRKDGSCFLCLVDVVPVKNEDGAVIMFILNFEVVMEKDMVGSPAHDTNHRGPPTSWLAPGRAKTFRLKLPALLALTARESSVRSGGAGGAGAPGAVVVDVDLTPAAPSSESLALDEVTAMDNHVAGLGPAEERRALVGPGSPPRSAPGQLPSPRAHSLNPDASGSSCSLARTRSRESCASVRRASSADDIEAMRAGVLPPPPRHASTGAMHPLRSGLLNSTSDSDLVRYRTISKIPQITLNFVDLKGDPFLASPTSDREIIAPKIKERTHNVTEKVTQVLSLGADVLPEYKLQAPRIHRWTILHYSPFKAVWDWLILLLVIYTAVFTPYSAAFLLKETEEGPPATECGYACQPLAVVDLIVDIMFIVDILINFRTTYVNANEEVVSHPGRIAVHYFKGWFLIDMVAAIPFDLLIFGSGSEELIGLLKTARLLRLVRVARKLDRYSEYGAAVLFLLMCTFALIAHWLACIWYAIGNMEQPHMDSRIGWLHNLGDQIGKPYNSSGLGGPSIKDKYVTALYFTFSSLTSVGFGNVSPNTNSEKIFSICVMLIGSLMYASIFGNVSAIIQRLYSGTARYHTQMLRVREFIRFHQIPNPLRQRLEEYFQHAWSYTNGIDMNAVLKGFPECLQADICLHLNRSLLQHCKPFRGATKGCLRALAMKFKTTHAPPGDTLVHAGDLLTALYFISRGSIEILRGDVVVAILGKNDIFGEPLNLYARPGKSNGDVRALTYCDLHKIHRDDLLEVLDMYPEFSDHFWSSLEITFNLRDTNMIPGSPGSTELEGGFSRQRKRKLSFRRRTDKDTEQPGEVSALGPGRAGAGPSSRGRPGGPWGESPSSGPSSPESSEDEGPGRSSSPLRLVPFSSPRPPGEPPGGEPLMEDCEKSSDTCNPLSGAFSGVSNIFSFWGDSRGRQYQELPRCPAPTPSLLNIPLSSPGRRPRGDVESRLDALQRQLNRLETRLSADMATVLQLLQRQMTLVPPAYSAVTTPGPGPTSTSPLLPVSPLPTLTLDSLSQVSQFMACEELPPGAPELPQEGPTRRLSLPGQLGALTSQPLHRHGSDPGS

This test concerns the target human ether-à-go-go-related gene (hERG) potassium channel (human, UniProt Q12809). The test can be described thus: primary screen, population patch clamp on CHO cells stably expressing hERG; higher = less effect of the substance.
As to `CS(=O)(=O)NCc1nnc2n1-c1ccc(Cl)cc1C(c1ccccc1)=NC2`, the “hERG current change (%, negative = inhibition) at 10uM” value was 6.2%. With `COCCn1c(CN2CCN(c3ccc(OC)cc3)CC2)nc2c1c(=O)n(C)c(=O)n2C` the figure was -9.23%. For the compound `Cc1ccc(-c2noc(C3CCCN(C(=O)c4ccc(C(C)(C)C)cc4)C3)n2)o1` (stereo not shown), the “hERG current change (%, negative = inhibition) at 10uM” value worked out at -19.8%.

In the case of `CC(C)n1cc(CN2CCC(n3nccc3NC(=O)CCCc3ccccc3)CC2)cn1`, the “hERG current change (%, negative = inhibition) at 10uM” value is recorded as -26%. Consider `O=C(CCCOc1ccccc1)Nc1nncs1`, for which the “hERG current change (%, negative = inhibition) at 10uM” value was -5.59%. Consider `COc1ccc(N(C(=O)COc2ccccc2)C2C=CS(=O)(=O)C2)cc1` (stereo not shown), for which the “hERG current change (%, negative = inhibition) at 10uM” value is -1.57%. Then `CCc1ccc2c(c1)c1nc(C)sc1n2CC`, with -5.89%; and `O=C(NCCO)c1cc2ccccc2c(=O)s1`, with 6.96%; and `CCOC(=O)C1CCN(S(=O)(=O)c2ccc(C(=O)OC)cc2)CC1`, with -1.7%.

Consider `CCOC(=O)c1ccc(NC(=S)N2CCSC2c2ccc(Br)cc2)cc1` (stereo not shown), for which the “hERG current change (%, negative = inhibition) at 10uM” value is reported as 5.4%. Then `COc1ccc(-c2cc(C(=O)N3CCN(c4ncccn4)CC3)c3ccccc3n2)cc1`, with -33.4%; and `COc1ccc(C(CNC(=O)COc2ccc(F)cc2Br)N2CCCC2)cc1` (stereo not shown), with -64.5%; and `CC(=O)c1cccc(CN2CCN(CCc3ccccc3)C(CCO)C2)c1` (stereo not shown), with -53.3%. With `COc1ccc(/C=C(\NC(=O)c2ccccc2)C(=O)OCC2CCCN3CCCCC23)cc1OC` (stereo not shown) the figure was -40.7%; with `CCc1ccc(C(=O)OCC(=O)c2c(N)n(CC(C)C)c(=O)n(C)c2=O)cc1`, -0.249%; with `CCN(CC)C(=O)C(=O)N/N=C/c1cccc(Br)c1`, -8.07%. Then `Cc1cccc2cc(CN(CC3CCCO3)C(=O)NC3CCCCC3)c(=O)[nH]c12` (stereo not shown), with -9.99%; and `O=C(Nc1cccc2[nH]ncc12)c1ccc(F)cc1`, with -17.4%; and `Cc1ccc(N2CCN(C3=NC(=O)/C(=C\c4cn[nH]c4-c4ccccc4)S3)CC2)cc1`, with 2.07%.

For the compound `CCCCOc1ccc(C(=O)Nc2ccc(N3CCN(C(=O)C(C)C)CC3)cc2)cc1`, the “hERG current change (%, negative = inhibition) at 10uM” value is given as 6.91%. For the compound `COc1cc2c(cc1OC)-c1cc(Nc3ccccc3)nc(=O)n1CC2`, the “hERG current change (%, negative = inhibition) at 10uM” value is -64.1%. Then `O=C(NCc1ccc2c(c1)OCO2)C1CC(=O)N(c2ccc(F)cc2)C1` (stereo not shown), with -29.9%; and `COc1ccccc1N1CCN(Cc2cn[nH]c2-c2ccc(F)cc2)CC1`, with -55.3%.

On to `CCN1CCCC1CNC(=O)C(=O)Nc1ccccc1` (stereo not shown), for which the “hERG current change (%, negative = inhibition) at 10uM” value is reported as -9.35%. With `Cc1cccc2c1N(CCOc1ccc(C(C)(C)C)cc1)C(=O)C2=O`, the “hERG current change (%, negative = inhibition) at 10uM” value is -7.48%.

The values above are taken from article PMC4336329 (PLoS ONE, 2015).
